From PubChem BioAssay
Inconclusive results are not listed. Activity calls are given as the source filed them.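 Rule for the calls, unless noted: active = GFP signal, as percent of the solvent control, above the screen mean plus 3 SD, about 149; inconclusive = no reading because the compound's own fluorescence upset strain identification; inactive = the rest.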

Legend:
[1] = yeast TOR pathway RPL19A-GFP modulators, primary screen, cell-based, S. cerevisiae, multiplex flow cytometry (AID 1862; in the data active = percent of DMSO control GFP below about 86%;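 note: lower values mimic rapamycin by blocking the RPL19A rise seen in DMSO cells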); conditions: S. cerevisiae RPL19A-GFP strain, flow cytometry fluorescence, 3 h; at 10 µM; stronger effect = lower value
[2] = modulators of MEP2-GFP levels in yeast, primary screen, S. cerevisiae, multiplex flow cytometry (AID 1867;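 active = GFP response, as percent of the DMSO control, above the screen-wide mean plus 3 SD, about 139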;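 note: median GFP channel fluorescence of barcode-gated MEP2-GFP cells measured by flow cytometry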); conditions: S. cerevisiae MEP2-GFP strain, 3 h, at 10 µM, stronger effect = higher value, 100% means same as DMSO wells
[3] = modulators of CIT2-GFP expression in yeast, primary screen, S. cerevisiae, GFP fusion, multiplex flow cytometry (AID 1870;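 active = percent response above a set limit, the screen-wide mean plus 3 SD, cut at about 130% in these data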;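 note: barcoded CIT2-GFP strain pooled with four other GFP strains with rapamycin as positive control; median GFP fluorescence per well over plate mean of DMSO wells so 100% = DMSO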); conditions: 3 h, at 10 µM, stronger effect = higher value
[4] = modulators of LAP4-GFP expression in yeast, primary screen, S. cerevisiae, multiplex flow cytometry (AID 1873); conditions: 3 h, at 10 µM, stronger effect = higher value
[5] = modulators of AGP1-GFP expression in yeast TOR pathway, primary screen, cell-based, multiplex flow cytometry, S. cerevisiae (AID 1887;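 active = GFP signal above the screen-wide mean plus 3 SD, that is over about 124.5% of the solvent control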;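 note: AGP1-GFP fusion strain of S. cerevisiae within a five-strain barcoded multiplex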); conditions: 3 h, at 10 µM, stronger effect = higher value
[6] = inhibitors of CD8+ T cell-vesicle binding, pilot screen, LFA-1/ICAM-1 modulator project, MLPCN validation set, flow cytometry (AID 2523;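 active = response below a set limit, under 55% cells CD8-positive and vesicle-bound, and CD8 cells' 90th-percentile brightness under 279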;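 for vesicle binding response: mean PE anti-B7-1 fluorescence of CD8+ cells relative to row control; 100% = QL9-loaded vesicles with DMSO vehicle in the same plate row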); conditions: 2C mouse CD8+ T cells, at 7 µM, stronger effect = lower value; double positive events: measured here: CD8+/vesicle+ event percentage
[7] = target: Integrin beta-1 (Homo sapiens) + Integrin alpha-4 (Homo sapiens) (UniProt P13612+P05556); assay: inhibition of HUTS-21 binding to VLA-4, pilot screen, VLA-4 allosteric modulator project, U937 cells, HUTS-21 mAb, flow cytometry, validation set (AID 2674;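 active = inhibition above 50%, about 3 SD of the validation set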;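 note: antibody binding induced by the VLA-4 ligand LDV present at three times its Kd; 0% = LDV ligand with antibody and no compound and 100% = antibody without LDV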); conditions: HUTS-21 LIBS mAb binding, at 6.7 µM, stronger effect = higher value, binding induced by LDV ligand
Chain of Integrin beta-1 (Homo sapiens) + Integrin alpha-4 (Homo sapiens) (P05556 whole entry, looked up): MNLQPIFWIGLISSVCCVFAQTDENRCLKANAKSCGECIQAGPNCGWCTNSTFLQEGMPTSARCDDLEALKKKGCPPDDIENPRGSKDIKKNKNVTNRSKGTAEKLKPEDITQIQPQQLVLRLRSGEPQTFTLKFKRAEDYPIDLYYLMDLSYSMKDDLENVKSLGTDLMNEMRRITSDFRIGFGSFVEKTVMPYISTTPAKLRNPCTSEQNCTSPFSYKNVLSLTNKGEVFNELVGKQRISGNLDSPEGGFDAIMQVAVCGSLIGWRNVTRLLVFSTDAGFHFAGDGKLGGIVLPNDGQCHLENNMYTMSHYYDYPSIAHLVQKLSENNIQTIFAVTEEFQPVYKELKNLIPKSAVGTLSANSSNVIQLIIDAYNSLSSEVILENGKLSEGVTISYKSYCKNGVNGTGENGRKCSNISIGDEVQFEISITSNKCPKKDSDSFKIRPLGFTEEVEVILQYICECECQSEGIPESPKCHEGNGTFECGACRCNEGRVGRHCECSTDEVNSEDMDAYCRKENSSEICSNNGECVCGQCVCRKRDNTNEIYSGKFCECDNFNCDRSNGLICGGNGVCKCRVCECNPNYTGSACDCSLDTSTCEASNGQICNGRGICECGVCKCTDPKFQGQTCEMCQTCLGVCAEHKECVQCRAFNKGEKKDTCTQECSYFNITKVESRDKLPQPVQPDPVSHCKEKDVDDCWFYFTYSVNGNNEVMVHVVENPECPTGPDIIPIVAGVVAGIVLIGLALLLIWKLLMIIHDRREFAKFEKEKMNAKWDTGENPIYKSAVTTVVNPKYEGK
Chain of Integrin beta-1 (Homo sapiens) + Integrin alpha-4 (Homo sapiens) (P13612 whole entry, looked up): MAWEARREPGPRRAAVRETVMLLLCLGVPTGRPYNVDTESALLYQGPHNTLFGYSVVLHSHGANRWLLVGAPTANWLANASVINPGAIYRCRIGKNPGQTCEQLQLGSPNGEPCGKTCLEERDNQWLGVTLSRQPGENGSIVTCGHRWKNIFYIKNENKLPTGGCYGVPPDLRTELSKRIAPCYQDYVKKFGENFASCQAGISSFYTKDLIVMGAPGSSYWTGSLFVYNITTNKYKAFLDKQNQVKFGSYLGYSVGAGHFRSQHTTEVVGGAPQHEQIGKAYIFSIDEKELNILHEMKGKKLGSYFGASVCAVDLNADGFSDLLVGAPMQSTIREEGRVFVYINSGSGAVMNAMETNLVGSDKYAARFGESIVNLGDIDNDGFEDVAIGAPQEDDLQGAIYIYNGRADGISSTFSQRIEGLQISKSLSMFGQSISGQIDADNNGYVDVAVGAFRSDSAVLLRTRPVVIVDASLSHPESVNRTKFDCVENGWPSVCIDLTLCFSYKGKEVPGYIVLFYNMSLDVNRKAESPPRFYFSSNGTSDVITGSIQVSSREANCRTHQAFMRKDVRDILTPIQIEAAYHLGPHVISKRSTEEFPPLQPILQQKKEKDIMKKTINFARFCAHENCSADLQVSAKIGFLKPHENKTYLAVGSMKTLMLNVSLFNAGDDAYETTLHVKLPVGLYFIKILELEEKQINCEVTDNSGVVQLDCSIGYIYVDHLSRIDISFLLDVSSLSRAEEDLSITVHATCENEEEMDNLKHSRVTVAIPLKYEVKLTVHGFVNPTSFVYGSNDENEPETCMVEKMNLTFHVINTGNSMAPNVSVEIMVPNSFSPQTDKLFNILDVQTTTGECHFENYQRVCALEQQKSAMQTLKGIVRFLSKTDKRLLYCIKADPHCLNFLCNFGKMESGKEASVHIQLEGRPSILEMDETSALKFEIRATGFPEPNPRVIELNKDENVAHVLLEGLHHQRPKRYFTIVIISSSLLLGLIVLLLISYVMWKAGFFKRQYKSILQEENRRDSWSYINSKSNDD

[8] = superoxide lowering in aged yeast cells, pilot screen, validation compound set (AID 2706;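 active = superoxide response below 65% of plate, a cut near 3 SD across the whole screen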;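 note: yeast exposed to compound for one week at 30 degrees C before staining; 100% = mean of all compound wells on the same plate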); conditions: S. cerevisiae aging, superoxide DHE fluorescence; at 10 µM; stronger effect = lower value
[9] = target: Beta-adrenergic receptor kinase 1 (Homo sapiens) (UniProt P25098); assay: GRK2 binders displacing RNA aptamer, biochemical, validation, human GRK2, bead flow cytometry (AID 488806;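 active = aptamer binding inhibition above 30%, about 3 SD of noise from non-fluorescent compounds; inactive = inhibition at or below 30%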); conditions: bead-bound GRK2, FAM-aptamer displacement, at 10 µM, stronger effect = higher value
Chain of Beta-adrenergic receptor kinase 1 (Homo sapiens) (P25098 whole entry, looked up): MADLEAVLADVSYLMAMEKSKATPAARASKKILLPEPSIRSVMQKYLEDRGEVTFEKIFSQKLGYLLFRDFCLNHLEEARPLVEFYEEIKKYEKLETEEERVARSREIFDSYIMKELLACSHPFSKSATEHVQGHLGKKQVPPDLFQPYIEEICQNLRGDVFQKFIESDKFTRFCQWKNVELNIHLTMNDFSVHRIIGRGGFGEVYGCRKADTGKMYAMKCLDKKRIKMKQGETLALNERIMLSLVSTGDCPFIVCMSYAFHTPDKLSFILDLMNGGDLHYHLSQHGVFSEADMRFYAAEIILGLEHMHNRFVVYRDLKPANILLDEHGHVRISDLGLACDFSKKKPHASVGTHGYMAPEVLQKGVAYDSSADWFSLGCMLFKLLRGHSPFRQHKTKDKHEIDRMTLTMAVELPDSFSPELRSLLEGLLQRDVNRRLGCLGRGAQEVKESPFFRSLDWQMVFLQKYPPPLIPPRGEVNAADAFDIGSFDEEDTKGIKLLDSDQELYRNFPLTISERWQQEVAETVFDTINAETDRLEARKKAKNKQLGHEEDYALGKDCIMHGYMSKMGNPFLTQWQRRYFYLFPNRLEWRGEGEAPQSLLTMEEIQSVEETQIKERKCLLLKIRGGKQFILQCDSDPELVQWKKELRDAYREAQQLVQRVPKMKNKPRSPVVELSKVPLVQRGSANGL

[10] = target: Beta-2 adrenergic receptor (Homo sapiens) (UniProt P07550); assay: beta2AR agonists driving receptor internalization, pilot screen, cell-based, FAP fluorogen, flow cytometry, validation set (AID 504459;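 active = percent response above 42, roughly 3 SD of non-fluorescent test compounds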;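 note: agonist-driven loss of surface beta2AR via internalization measured by FAP dye flow cytometry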); conditions: Am2.2-beta2AR cells, FAP surface receptor flow cytometry; at 10 µM; stronger effect = higher value
Chain of Beta-2 adrenergic receptor (Homo sapiens) (P07550 whole entry, looked up): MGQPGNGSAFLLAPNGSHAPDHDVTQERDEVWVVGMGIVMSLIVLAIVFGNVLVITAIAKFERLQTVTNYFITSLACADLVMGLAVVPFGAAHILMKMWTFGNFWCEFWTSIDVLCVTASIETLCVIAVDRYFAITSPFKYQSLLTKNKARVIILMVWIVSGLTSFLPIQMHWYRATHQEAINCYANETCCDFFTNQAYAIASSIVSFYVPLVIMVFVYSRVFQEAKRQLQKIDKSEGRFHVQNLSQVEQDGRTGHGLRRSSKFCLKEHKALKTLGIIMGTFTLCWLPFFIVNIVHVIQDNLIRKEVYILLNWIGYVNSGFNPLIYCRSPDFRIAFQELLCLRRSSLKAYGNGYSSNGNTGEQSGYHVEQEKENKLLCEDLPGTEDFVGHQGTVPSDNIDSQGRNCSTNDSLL

[11] = target: AP-2 complex subunit beta (Homo sapiens) (UniProt P63010); assay: inhibitors of arrestin peptide binding to AP2, pilot screen, biochemical, validation set, GST-AP2 beads, flow cytometry (AID 504541;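 active = inhibition above 54%, about 3 SD of non-fluorescent compounds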;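 note: AP2 carries R879A mutation and is captured from E. coli lysate; bead-bound FITC arrestin peptide fluorescence measuring arrestin peptide binding to AP2; 0% = DMSO wells and 100% = excess unlabeled arrestin peptide control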); conditions: FITC arrestin peptide, at 10 µM, stronger effect = higher value, AP2 beta2 appendage fragment, R879A mutant
Chain of AP-2 complex subunit beta (Homo sapiens) (P63010 whole entry, looked up, the tested form may be a part, one chain of several): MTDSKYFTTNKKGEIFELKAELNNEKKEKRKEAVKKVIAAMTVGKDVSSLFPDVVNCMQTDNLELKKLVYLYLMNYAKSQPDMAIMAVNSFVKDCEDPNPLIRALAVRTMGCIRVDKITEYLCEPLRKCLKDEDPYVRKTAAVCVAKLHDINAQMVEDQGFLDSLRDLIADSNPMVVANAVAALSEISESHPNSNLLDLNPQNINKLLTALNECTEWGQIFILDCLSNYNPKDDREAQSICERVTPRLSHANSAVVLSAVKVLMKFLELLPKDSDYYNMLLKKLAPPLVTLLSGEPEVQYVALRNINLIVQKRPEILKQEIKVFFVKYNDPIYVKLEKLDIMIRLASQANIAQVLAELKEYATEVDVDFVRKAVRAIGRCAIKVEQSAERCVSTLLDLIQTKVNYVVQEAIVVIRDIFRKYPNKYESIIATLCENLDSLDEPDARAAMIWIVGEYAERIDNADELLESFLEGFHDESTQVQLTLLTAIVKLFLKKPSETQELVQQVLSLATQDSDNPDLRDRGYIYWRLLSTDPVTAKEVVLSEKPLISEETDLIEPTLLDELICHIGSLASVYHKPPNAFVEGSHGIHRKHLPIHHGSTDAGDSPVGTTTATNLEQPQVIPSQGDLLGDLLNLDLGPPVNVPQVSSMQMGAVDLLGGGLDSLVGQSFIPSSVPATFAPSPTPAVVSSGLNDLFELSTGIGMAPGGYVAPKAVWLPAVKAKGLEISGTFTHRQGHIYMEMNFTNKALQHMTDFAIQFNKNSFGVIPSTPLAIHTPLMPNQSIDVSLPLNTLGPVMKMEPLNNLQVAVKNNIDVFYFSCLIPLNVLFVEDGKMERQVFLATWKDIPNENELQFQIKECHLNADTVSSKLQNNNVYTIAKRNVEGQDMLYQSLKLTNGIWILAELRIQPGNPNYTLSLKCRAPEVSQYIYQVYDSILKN

[12] = yeast V-ATPase proton transport modulators, S. cerevisiae, pHLuorin, HTS validation (AID 504600; in the data active = response above about 15%;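 note: plate controls were DMSO for no effect and reference compound for full effect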); conditions: S. cerevisiae pHLuorin cytosolic pH, at 10 µM, stronger effect = higher value
[13] = tested on: anti-desmoglein-3 scFv antibody binding to human DSG3; assay: inhibitors of anti-DSG3 scFv binding to DSG3, pilot screen, biochemical, validation compound set, bead-based, flow cytometry (AID 588368;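 active = binding below the plate cutoff, the plate median minus 3 SD, with a reading above zero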;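 note: signal is the median channel fluorescence of bead-bound GFP antibody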); conditions: Protein G beads, DSG3-Fc, scFv-GFP binding, at 10 µM, stronger effect = lower value
[14] = inhibitors of fungal efflux pumps CDR1, CDR2, MDR1, pilot screen, validation compound set, multiplex, phenotypic (AID 588506;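 active = efflux inhibition above 0.42, the validation set average plus 4 SD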;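 note: Nile Red retained in cells so higher fluorescence means more efflux inhibition; 0 = negative control wells and 1 = enniatin B 25 µM full block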); conditions: S. cerevisiae pump-expressing triplex, Nile Red efflux flow cytometry; at 10 µM; stronger effect = higher value; the pumps come from Candida albicans
[15] = target: ATP-binding cassette sub-family B member 6 (Homo sapiens) (UniProt Q9NP58); assay: ABCB6 transporter inhibitors, pilot screen, K562-ABCB6 cells, flow cytometry, validation set (AID 588550;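 active = inhibition above the screen-wide mean plus 3 SD, about 51%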;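 note: 0% = DMSO wells and 100% = benzethonium chloride 70 µM positive control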); conditions: K562-ABCB6 porphyrin accumulation, 1 h, at 10 µM, stronger effect = higher value
Chain of ATP-binding cassette sub-family B member 6 (Homo sapiens) (Q9NP58 whole entry, looked up): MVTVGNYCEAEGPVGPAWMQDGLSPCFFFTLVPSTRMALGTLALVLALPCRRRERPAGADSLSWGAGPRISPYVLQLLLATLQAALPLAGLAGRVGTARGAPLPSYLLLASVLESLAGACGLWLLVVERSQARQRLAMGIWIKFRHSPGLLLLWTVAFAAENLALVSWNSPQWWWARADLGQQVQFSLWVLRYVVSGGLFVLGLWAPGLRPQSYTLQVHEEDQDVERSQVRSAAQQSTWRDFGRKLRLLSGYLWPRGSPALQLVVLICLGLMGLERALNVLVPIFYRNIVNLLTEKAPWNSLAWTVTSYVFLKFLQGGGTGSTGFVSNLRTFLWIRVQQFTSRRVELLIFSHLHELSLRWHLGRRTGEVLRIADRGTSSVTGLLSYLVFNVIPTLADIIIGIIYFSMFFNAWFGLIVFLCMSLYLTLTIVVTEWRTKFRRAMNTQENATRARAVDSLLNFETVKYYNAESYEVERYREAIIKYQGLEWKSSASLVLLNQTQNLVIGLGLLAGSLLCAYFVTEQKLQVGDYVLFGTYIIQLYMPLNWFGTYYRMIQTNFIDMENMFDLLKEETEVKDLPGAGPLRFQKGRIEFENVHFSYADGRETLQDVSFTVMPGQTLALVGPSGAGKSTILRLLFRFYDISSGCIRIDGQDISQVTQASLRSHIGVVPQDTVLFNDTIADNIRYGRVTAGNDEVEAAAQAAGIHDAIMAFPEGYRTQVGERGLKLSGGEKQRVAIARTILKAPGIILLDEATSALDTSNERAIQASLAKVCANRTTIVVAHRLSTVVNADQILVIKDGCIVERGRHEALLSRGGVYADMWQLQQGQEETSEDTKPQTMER

[16] = promoters of myeloid differentiation in arrested cells, primary screen, cell-based, GFP/MAC1 double positive, flow cytometry, validation set (AID 588685;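 active = differentiation response of at least 50%, scaled between solvent and reference control, from cells with both markers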;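 note: compound exposure lasts four days before antibody staining and flow analysis; 0% = DMSO wells and 100% = 5 µM fulvestrant positive control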); conditions: ER-HoxA9 marrow cells, stronger effect = higher value, normalized: vehicle 0, fulvestrant 100

O=C(O)CCn1cnc2ccccc2c1=O
inactive: percent of DMSO control GFP [1] 97.8% | GFP response vs DMSO [2] 113% | percent response of DMSO control [3] 93.9% | GFP response vs DMSO [4] 111% | GFP response, % of DMSO [5] 97.4% | vesicle binding response [6] 172% | inhibition [7] 9.13% | superoxide response (% of plate) [8] 101% | aptamer binding inhibition [9] 4% | response [10] -1.18% | inhibition [11] -3.21% | response [12] 5.74% | binding (% of control) [13] 101% | efflux inhibition (fraction of control) [14] -0.28 | inhibition [15] 7% | differentiation response [16] -8.8%
58.8%: double positive events [6]

CC(C)CC(NC(=O)CNC(=O)C1O[C@@H]2OC(C)(C)O[C@@H]2[C@H]2OC(C)(C)O[C@@H]12)C(=O)O (stereo partly drawn)
62.4%: double positive events [6]
inactive: percent of DMSO control GFP [1] 101% | GFP response vs DMSO [2] 104% | percent response of DMSO control [3] 102% | GFP response vs DMSO [4] 99.9% | GFP response, % of DMSO [5] 102% | vesicle binding response [6] 214% | inhibition [7] -46.1% | superoxide response (% of plate) [8] 97.8% | aptamer binding inhibition [9] -1% | response [10] -1.33% | inhibition [11] 9.78% | response [12] -1.96% | binding (% of control) [13] 96.9% | efflux inhibition (fraction of control) [14] -0.04 | inhibition [15] -3% | differentiation response [16] 12.9%

O=C(NCC1CCCO1)c1ccc(OC2CCN(C(=O)C3CC3)CC2)cc1 (stereo not drawn)
inactive: percent of DMSO control GFP [1] 98.2% | GFP response vs DMSO [2] 106% | percent response of DMSO control [3] 97.8% | GFP response vs DMSO [4] 96.6% | GFP response, % of DMSO [5] 99.4% | vesicle binding response [6] 5260% | inhibition [7] -22.2% | superoxide response (% of plate) [8] 94% | aptamer binding inhibition [9] 2% | response [10] -3.28% | inhibition [11] -5.78% | response [12] 0.79% | binding (% of control) [13] 101% | efflux inhibition (fraction of control) [14] -0.01 | inhibition [15] 3% | differentiation response [16] -6.6%
63.1%: double positive events [6]

Cc1oc2cc(O)cc(O)c2c(=O)c1-c1ccc2c(c1)OCCCO2
60.8%: double positive events [6]
inactive: percent of DMSO control GFP [1] 95.6% | GFP response vs DMSO [2] 103% | percent response of DMSO control [3] 88.2% | GFP response vs DMSO [4] 128% | GFP response, % of DMSO [5] 91.7% | vesicle binding response [6] 195% | inhibition [7] 14.6% | superoxide response (% of plate) [8] 100% | aptamer binding inhibition [9] 3% | response [10] 5% | inhibition [11] 21% | response [12] 0.59% | binding (% of control) [13] 101% | efflux inhibition (fraction of control) [14] 0.01 | inhibition [15] 8% | differentiation response [16] 12%

O=C(Nc1cccc(Oc2c(F)c(F)c(F)c(F)c2F)c1)N1C[C@@H]2C[C@@H](C1)c1cccc(=O)n1C2
63.7%: double positive events [6]
inactive: percent of DMSO control GFP [1] 100% | GFP response vs DMSO [2] 101% | percent response of DMSO control [3] 101% | GFP response vs DMSO [4] 98% | GFP response, % of DMSO [5] 101% | vesicle binding response [6] 215% | inhibition [7] 15.1% | superoxide response (% of plate) [8] 104% | aptamer binding inhibition [9] 2% | response [10] -14.9% | inhibition [11] -6.11% | response [12] 0.72% | binding (% of control) [13] 88% | efflux inhibition (fraction of control) [14] -0.35 | inhibition [15] -6% | differentiation response [16] 7.09%

C[N+](C)(C)CCCC(=O)c1ccc2c(c1)OCO2
inactive: percent of DMSO control GFP [1] 94.4% | GFP response vs DMSO [2] 111% | percent response of DMSO control [3] 96.7% | GFP response vs DMSO [4] 107% | GFP response, % of DMSO [5] 97.7% | vesicle binding response [6] 135% | inhibition [7] -22.3% | superoxide response (% of plate) [8] 104% | aptamer binding inhibition [9] 0% | response [10] -0.41% | inhibition [11] -2.19% | response [12] 0.48% | binding (% of control) [13] 101% | efflux inhibition (fraction of control) [14] -0.03 | inhibition [15] 8% | differentiation response [16] -12%
59.8%: double positive events [6]

Cc1cccc(Oc2coc3cc(OC(=O)c4cncc(Br)c4)ccc3c2=O)c1
inactive: percent of DMSO control GFP [1] 98% | GFP response vs DMSO [2] 111% | percent response of DMSO control [3] 95.8% | GFP response vs DMSO [4] 126% | GFP response, % of DMSO [5] 100% | vesicle binding response [6] 224% | inhibition [7] -4.52% | superoxide response (% of plate) [8] 78.9% | aptamer binding inhibition [9] 1% | response [10] 9.93% | inhibition [11] -11.9% | response [12] 1.76% | binding (% of control) [13] 99.1% | efflux inhibition (fraction of control) [14] 0.33 | differentiation response [16] 10.4%
active: inhibition [15] 103%
64.8%: double positive events [6]

CC1(C)O[C@@H]2C[C@H]3[C@@H]4C[C@H](F)C5=CC(=O)C=C[C@]5(C)[C@@]4(F)[C@@H](O)C[C@]3(C)[C@]2(C(=O)CO)O1
inactive: percent of DMSO control GFP [1] 102% | GFP response vs DMSO [2] 102% | percent response of DMSO control [3] 105% | GFP response vs DMSO [4] 102% | GFP response, % of DMSO [5] 111% | vesicle binding response [6] 113% | inhibition [7] -5.11% | superoxide response (% of plate) [8] 103% | aptamer binding inhibition [9] 1% | response [10] 6.68% | inhibition [11] -10.8% | response [12] 0.85% | binding (% of control) [13] 104% | efflux inhibition (fraction of control) [14] -0.025 | inhibition [15] 19% | differentiation response [16] -8.96%
57.8%: double positive events [6]

NC(=O)c1cnccn1
60.5%: double positive events [6]
inactive: percent of DMSO control GFP [1] 101% | GFP response vs DMSO [2] 110% | percent response of DMSO control [3] 92.5% | GFP response vs DMSO [4] 110% | GFP response, % of DMSO [5] 111% | vesicle binding response [6] 240% | inhibition [7] 10.8% | superoxide response (% of plate) [8] 102% | aptamer binding inhibition [9] 9% | response [10] -6.65% | inhibition [11] -9.13% | response [12] 11.1% | binding (% of control) [13] 102% | efflux inhibition (fraction of control) [14] -0.09 | inhibition [15] 2% | differentiation response [16] 25.6%
